Each structure is given as a SMILES string. The panel holds about 83,000 compounds, 20% with a hit somewhere; the sample as a whole holds those more often.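 Activity criterion: percent growth below 10, measured after cells in 96-well plates were exposed to a single compound concentration for 48 hours.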 Values without a mark were called inactive. Calls of active or inactive are those of the source.

The text below walks through data of PubChem BioAssay (NCI).

Test systems include NCI-H23 lung; NCI-H226 lung; NCI-H322M lung; HOP-62 NSCLC; NCI-H460 lung; HOP-92 NSCLC; NCI-H522 lung; A549/ATCC NSCLC; 786-0 renal; COLO 205 colon; DU-145 prostate; K-562 leukemia; MALME-3M melanoma; MDA-MB-231 breast; SF-268 CNS; SF-295 CNS; SF-539 CNS; UACC-257 melanoma; M14 melanoma.
Common to all, as to experiment: NCI-60 one-dose screen, 48 h (100 = growth as untreated, 0 = no growth, -100 = all killed)
What all share (settings): 10 µM unless noted

Consider `COc1ccccc1-c1c(-c2ccc(Cl)cc2)c2cc3c(cc2[nH]c1=O)OCCO3`, for which the growth with NCI-H23 lung is 72.8%; with NCI-H226 lung it was 84%; with NCI-H322M lung, 89%; in the assay with HOP-62 NSCLC, 89.8%; with NCI-H460 lung, 66.3%; with HOP-92 NSCLC, 80.7%. Moreover, the growth was 62.4% with NCI-H522 lung; 63.6% with A549/ATCC NSCLC; 85.4% in the assay on 786-0 renal; 92.6% with COLO 205 colon; 83.6% with DU-145 prostate; 44.3% in the assay with K-562 leukemia. The growth with MALME-3M melanoma was 87.4%; in the assay with MDA-MB-231 breast, 95.5%; with SF-268 CNS it was 68.2%; with SF-295 CNS it was 58.5%; with SF-539 CNS it was 88.2%; in the assay on UACC-257 melanoma it was 73%. The growth in the assay on M14 melanoma was 72.5%.

With `CCCCCCCCCCCCCCCCCCOc1ccccc1N`, the growth was 87.8% in the assay with NCI-H23 lung; 97.6% in the assay on NCI-H226 lung; 81.7% in the assay with NCI-H322M lung; 90.9% in the assay on HOP-62 NSCLC; 47.6% with NCI-H460 lung; 78.7% in the assay on HOP-92 NSCLC. The growth with NCI-H522 lung was 3.78% (active); with A549/ATCC NSCLC, 25.5%; in the assay with 786-0 renal it was 25%; in the assay on COLO 205 colon it was 46.3%; in the assay on DU-145 prostate it was 62%; with K-562 leukemia, 86.6%. The growth was 102% in the assay on MALME-3M melanoma; 24.7% in the assay on MDA-MB-231 breast; 56.6% with SF-268 CNS; 54.3% with SF-295 CNS; 20.5% in the assay with SF-539 CNS; 55.4% with UACC-257 melanoma. Besides, the growth with M14 melanoma was 72.9%.

`CC1(C)CCCN1CCCN1c2ccccc2Sc2ccc(Cl)cc21`: the growth was 72.5% in the assay on NCI-H23 lung; 82.9% in the assay with NCI-H226 lung; 74.1% in the assay with NCI-H322M lung; 77% in the assay with HOP-62 NSCLC; 60.8% with NCI-H460 lung; 62.9% in the assay with HOP-92 NSCLC. Moreover, the growth in the assay on NCI-H522 lung is 76.6%; with A549/ATCC NSCLC, 83.8%; in the assay on 786-0 renal, 54.2%; in the assay with COLO 205 colon, 43.6%; in the assay with DU-145 prostate, 78.5%; in the assay on K-562 leukemia it was 14.2%. Further, the growth in the assay on MALME-3M melanoma was 67.2%; with MDA-MB-231 breast, 45.5%; in the assay with SF-268 CNS it was 76.3%; in the assay on SF-295 CNS, 68.2%; in the assay with SF-539 CNS, 78.2%; with UACC-257 melanoma, 105%. Further, the growth in the assay with M14 melanoma was 39.1%.

Turning to `COc1cc(C2CC(c3cccc(Nc4ccncc4)c3)=NN2c2cc(Cl)cc(Cl)c2)cc(OC)c1OC` (stereo unspecified), the growth with NCI-H23 lung was 77.8%; in the assay with NCI-H226 lung, 87%; with NCI-H322M lung it was 64.2%; in the assay on HOP-62 NSCLC, -29.2% (active); with NCI-H460 lung, -68.4% (active); with HOP-92 NSCLC it was 37.4%. In addition, the growth in the assay with NCI-H522 lung was 0.35% (active); with A549/ATCC NSCLC it was 17.9%; with 786-0 renal, 101%; in the assay on COLO 205 colon, -58.7% (active); with DU-145 prostate it was -18.1% (active); in the assay on K-562 leukemia it was -1.05% (active). The growth was -77.9% (active) in the assay on MALME-3M melanoma; 19.8% in the assay on MDA-MB-231 breast; 42.4% with SF-268 CNS; 1.81% (active) with SF-295 CNS; 70% with SF-539 CNS; 1.77% (active) in the assay on UACC-257 melanoma. The growth with M14 melanoma is 96.2%.

In the case of `O=C(N/N=C/c1ccc(O)c(O)c1)c1sc2ccccc2c1Cl`, the growth is 97% with NCI-H23 lung; 68.8% in the assay with NCI-H226 lung; 98.5% with NCI-H322M lung; 81.7% with HOP-62 NSCLC; 46% in the assay with NCI-H460 lung; 49.7% with HOP-92 NSCLC. Besides, the growth in the assay with NCI-H522 lung was 95%; with A549/ATCC NSCLC, 96.3%; in the assay on 786-0 renal it was 65.2%; with COLO 205 colon it was 53.5%; with DU-145 prostate, 108%; with K-562 leukemia, 95.9%. Further, the growth in the assay on MALME-3M melanoma is 96.8%; in the assay with MDA-MB-231 breast it was 101%; in the assay with SF-268 CNS it was 77.9%; with SF-295 CNS, 114%; in the assay on SF-539 CNS it was 52.2%; with UACC-257 melanoma, 111%. Moreover, in the assay on M14 melanoma, the growth is 97.7%.

Consider `O=C(OCc1nc2nc(Cl)nc(N3CCOCC3)c2[nH]1)n1ccnc1`, for which the growth in the assay on NCI-H23 lung is 40.7%; in the assay on NCI-H226 lung, -67.6% (active); with NCI-H322M lung it was 65.4%; in the assay with HOP-62 NSCLC, 30.4%; with NCI-H460 lung it was 3.6% (active); in the assay with HOP-92 NSCLC, -66.7% (active). Also, the growth is -66% (active) with NCI-H522 lung; 48.4% in the assay on A549/ATCC NSCLC; -81.4% (active) with 786-0 renal; -65.3% (active) in the assay on COLO 205 colon; 9.47% (active) with DU-145 prostate; -7.19% (active) in the assay on K-562 leukemia. Also, the growth is 11% with MALME-3M melanoma; -6.91% (active) in the assay with MDA-MB-231 breast; 5.74% (active) in the assay on SF-268 CNS; 95.2% with SF-295 CNS; -19.7% (active) in the assay on SF-539 CNS; -71% (active) in the assay with UACC-257 melanoma. The growth in the assay with M14 melanoma was -37.6% (active).

`Cc1ccc(C2CC(c3cccc(Nc4ccncc4)c3)=NN2c2cc(Cl)cc(Cl)c2)cc1` (stereo unspecified): the growth was 61.1% in the assay on NCI-H23 lung; 86.3% with NCI-H226 lung; 73.7% with NCI-H322M lung; 40.5% in the assay on HOP-62 NSCLC; -73.4% (active) in the assay with NCI-H460 lung; 57.7% in the assay with HOP-92 NSCLC. Besides, the growth in the assay on NCI-H522 lung was 21%; in the assay on A549/ATCC NSCLC, 4.87% (active); with 786-0 renal it was 51%; with COLO 205 colon it was -43.1% (active); in the assay with DU-145 prostate it was 30.8%; in the assay on K-562 leukemia it was 1.45% (active). For the same molecule, the growth in the assay with MALME-3M melanoma is 1.81% (active); in the assay with MDA-MB-231 breast, 40.9%; in the assay on SF-268 CNS, 82.8%; in the assay with SF-295 CNS, -6.71% (active); in the assay on SF-539 CNS, 78.1%; in the assay on UACC-257 melanoma, 76.2%. In addition, in the assay on M14 melanoma, the growth was 2.02% (active).

Consider `COc1ccc(C(=O)c2cc3c(N)c(C(=O)Nc4cccc(Br)c4C)sc3nc2C)cc1`, for which the growth with NCI-H23 lung was 27.4%; with NCI-H226 lung, 45.6%; with NCI-H322M lung, 52.6%; in the assay with HOP-62 NSCLC, 28.8%; in the assay on NCI-H460 lung, 5.88% (active); in the assay with HOP-92 NSCLC it was 13.6%. Further, the growth with NCI-H522 lung is -27.4% (active); in the assay with A549/ATCC NSCLC, 17.4%; with 786-0 renal it was 26.2%; with COLO 205 colon it was -40% (active); in the assay on DU-145 prostate it was 8.9% (active); in the assay on K-562 leukemia it was 5.28% (active). The growth is 51.8% in the assay with MALME-3M melanoma; 13% with MDA-MB-231 breast; 22.9% in the assay on SF-268 CNS; 22.2% in the assay with SF-295 CNS; -15.3% (active) in the assay on SF-539 CNS; 59% with UACC-257 melanoma. Moreover, in the assay with M14 melanoma, the growth is 7.09% (active).

As for `CC(C)CCSc1nc(NNC(N)=O)c(C#N)c(-c2ccccc2)n1`, the growth in the assay on NCI-H23 lung was 91.3%; in the assay with NCI-H226 lung it was 96.6%; with NCI-H322M lung, 106%; in the assay with HOP-62 NSCLC, 105%; in the assay on NCI-H460 lung it was 112%; in the assay with HOP-92 NSCLC, 86.1%. For the same molecule, the growth with NCI-H522 lung was 97.4%; in the assay on A549/ATCC NSCLC it was 106%; in the assay with 786-0 renal, 75.2%; with COLO 205 colon it was 121%; in the assay with DU-145 prostate, 117%; in the assay with K-562 leukemia, 99.2%. For the same molecule, the growth is 99.7% in the assay on MALME-3M melanoma; 99.6% with MDA-MB-231 breast; 101% in the assay with SF-268 CNS; 96.9% in the assay with SF-295 CNS; 94.8% with SF-539 CNS; 102% with UACC-257 melanoma. Besides, in the assay on M14 melanoma, the growth is 71.7%.
